# Experimental data taken from PubChem BioAssay AID430 (Sanford-Burnham Center for Chemical Genomics, 2006).
# The whole screen tested about 63,000 compounds, of which about 1,100 (1.7%) were called active. What follows is part of a selection rich in actives, with near analogues and random picks from the rest. Entries with a potency or affinity are not part of this list. A number with no mark means an inactive call. No stated cut-off is given here; in the data, active means cytotoxicity above about 50%; inactive means the rest.
# Assay: HPDE-C7 pancreatic duct cell viability loss – fluorescence, HTS (AID 430);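 further: cells exposed to compound for 48 hours before viability readout; 0% = vehicle and 100% = reference cytotoxic drug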
# Details: HPDE-C7 pancreatic duct cells viability, at 10 µM, hits give high values
row,Compound,cytotoxicity
1,O=C(NCc1ccc2c(c1)OCO2)c1nnc(Cc2ccc(Cl)cc2)o1,-0.3%
2,Clc1ccc(Cn2nnc(-c3ccc(CN4CCOCC4)cc3)n2)cc1,-26.4%
3,CSc1nc(N)nc(SCC(=O)OC(C)C)c1C#N,-1.7%
4,CCCCn1c(NC(=O)CC)c(C#N)c2nc3ccccc3nc21,10%
5,CCCCC(=O)c1c(O)c2ccccc2oc1=O,9.3%
6,CCn1c(CSc2nccn2C)nc2cc(C(=O)O)ccc21,2.6%
7,COc1ccc(OC)c(NC(=O)c2cc(-c3cc(Cl)ccc3O)n[nH]2)c1,12.2%
8,O=C(NCc1ccco1)C1CCN(S(=O)(=O)c2ccc(-n3cnnn3)cc2)CC1,-7.4%
9,COCC(=O)Nc1cc(OC)c(Cl)cc1OC,-1.4%
10,N=c1c(S(=O)(=O)c2ccccc2)cc2c(=O)n3ccccc3nc2n1Cc1ccco1,-0.3%
11,O=C(Nc1nnc(-c2ccccc2)o1)Nc1ccccc1Cl,22.1%
12,CCCCN1C(=O)C(O)(CC(=O)c2c(C)n[nH]c2C)c2cc(Br)ccc21 (centres undefined),7.7%
13,CC(C)CCNC(=O)CN(CCN1CCOCC1)C(=O)Cn1nnc(-c2ccc(F)cc2)n1,4.5%
14,Cc1cc(C)c(C#N)c(SCS(=O)Cc2ccccc2)n1 (centres undefined),-16.4%
15,Cc1ccccc1-n1c(SCc2cc(=O)n3ccccc3n2)nc2[nH]ncc2c1=O,-8%
16,Oc1c(CN2CCCCC2)cc(COCc2ccccc2)c2cccnc12,-10.8%
17,Cc1cc(NC(=O)c2ccccc2-c2ccccc2C(=O)O)no1,5.8%
18,Cc1cc(Cl)ccc1OCCCC(N)=O,-4.7%
19,CCCCOC(=O)CSC1=C(C#N)C(c2ccc3c(c2)OCO3)CC(=O)N1 (centres undefined),28.6%
20,COc1ccccc1C1CC(=O)Nc2cc3c(cc21)OCCO3 (centres undefined),54.4% (active)
21,COc1ccccc1-c1nnc(NC(=O)c2ccccc2F)o1,4.8%
22,Cc1cc(=O)c2cc(Cl)ccc2[nH]1,-15%
23,COC(=O)c1[nH]c2c(c1C)C(=O)CC(c1cc(OC)ccc1OC)C2 (centres undefined),31.5%
24,Nc1nnc2c(n1)CCCC2,2.7%
25,CN(c1ccccc1)S(=O)(=O)c1ccc(C(=O)Nc2nccs2)cc1,-7.3%

row,Compound,cytotoxicity
1,OCC(CO)(CO)N=Cc1c(O)ccc2ccccc12,58.9% (active)
2,C=CCn1c(O)c(C(CC)=NCc2cccnc2)c(=O)[nH]c1=O,-2.2%
3,COc1ccc(CNC(=O)c2cc(-c3ccc(OC)c(OC)c3)on2)cc1,1%
4,CC(=O)C1=C(O)C(=O)N(Cc2cccnc2)C1c1ccc(Cl)cc1Cl (centres undefined),-17.4%
5,c1ccc(Nc2c3c(nc4ncnn24)CCC3)cc1,-24.1%
6,CCOC(=O)c1[nH]c(C)c(C(=O)Nc2ccccc2F)c1C,43.6%
7,O=c1[nH]c(NCCCO)nc2c1C1(CCCC1)Cc1ccccc1-2,23.9%
8,CC1(C)Cc2c(C#N)c(N3CCOCC3)nc(Cc3ccccc3)c2CO1,46.8%
9,CCc1nc(SCC(=O)N2CCCc3ccccc32)c2c(=O)n(C)c(=O)n(C)c2n1,-9%
10,CCOc1ccc(N2C(=O)CC(SC(=NC)Nc3cccc(F)c3)C2=O)cc1 (centres undefined),-18.7%
11,COc1ccccc1-n1nnnc1SCc1ccccc1,-13.8%
12,O=C(N1CCN(c2ccccn2)CC1)N1c2ccccc2Sc2ccccc21,66.7% (active)
13,Cc1ccc(S(=O)(=O)C2(C(=O)N3CCCCCC3)CC2)cc1,6%
14,O=C(O)c1cccc(Cn2cc(Br)cn2)c1,-12.3%
15,O=C(Nc1cnn(Cc2ccc(F)cc2)c1)c1cc2nc(-c3ccco3)cc(C(F)(F)F)n2n1,38.9%
16,COc1ccc(OC)c(Nc2nc(-c3ccc(O)c(O)c3)cs2)c1,67.2% (active)
17,CSc1nc(N2CCN(CCO)CC2)c2sc3nc(-c4ccco4)c4c(c3c2n1)CCC4,-8.6%
18,CC(C)(C)c1cc(CN2CCN(CCO)CC2)cc(C(C)(C)C)c1O,-9.7%
19,COc1ccc(C2C3=C(Nc4ncnn42)c2ccccc2CC3)cc1OC (centres undefined),32.9%
20,COc1ccc(S(=O)(=O)N(CC(=O)N2CCOCC2)c2cc(Cl)ccc2OC)cc1OC,-21.9%
21,O=C(Nc1ccc(Cl)cc1)NC1CCCC1Cc1ccco1 (centres undefined),55% (active)
22,C=CCOc1ccc(/C(O)=C2/C(=O)C(=O)N(CCN3CCOCC3)C2c2ccc(C)cc2)cc1 (centres undefined),-1.1%
23,C=CCn1c2ccccc2c2nnc(SCN3C(=O)c4ccccc4C3=O)nc21,21.1%
24,O=C(Oc1cc(=O)oc2ccccc12)c1ccco1,14.1%
25,CCCS(=O)(=O)N1CCC(C(=O)NCc2ccccc2Cl)CC1,-9.6%

row,Compound,cytotoxicity
1,CC(NC(=O)c1cc2c(=O)n(C)c3ccccc3c2n1C)c1ccc2c(c1)OCCO2 (centres undefined),38.8%
2,COc1ccc(NC(=O)N2CCCC(c3nc(-c4ccc(C(C)C)cc4)no3)C2)cc1 (centres undefined),56.3% (active)
3,COCCn1c(SCC(=O)Nc2cccc(C)c2)nnc1C(C)C,1%
4,O=C(Nc1ccccc1)N(CCN1CCOCC1)Cc1ccccc1F,-7.5%
5,CCn1c(Cc2ccccc2)nnc1SCC(=O)Nc1cc(C)on1,4.4%
6,COc1ccc(NC(C)=O)cc1NC(=O)CSc1nnc(-c2cccnc2)n1C,-13.3%
7,Clc1ccccc1CN(Cc1ccccc1)c1ncnc2nc[nH]c12,82.7% (active)
8,Cc1ccc(NC(=O)c2ccc(OC(=O)c3ccco3)cc2)cc1,-5.6%
9,CCOc1ccccc1NC(=O)Cn1nnc(C(=O)Nc2ccc(C)cc2)c1N,-0.5%
10,CCSC1=C(C#N)C(c2ccccc2OC)CC(=O)N1 (centres undefined),-4.8%
11,COc1ccc(N2CCN(c3oc(COc4ccccc4)nc3C#N)CC2)cc1,-8.8%
12,CC(=O)Nc1cnc2ccccc2n1,-6.4%
13,CCCCCCOC(=O)C(C#N)c1nc2ccccc2nc1N1CCN(C)CC1 (centres undefined),64.2% (active)
14,c1ccc2[nH]c(-c3ccnc4ccccc34)nc2c1,3%
15,CC1(N2CCOCC2)CC2(O)C(=[N+]1[O-])CCc1c2no[n+]1[O-] (centres undefined),60.2% (active)
16,CCN1CCCC1CNC(=O)C1CCCN(S(=O)(=O)c2cccc3nsnc23)C1 (centres undefined),61.7% (active)
17,c1coc(-c2nc3nc4ccccc4n3nc2-c2ccco2)c1,77.5% (active)
18,CCOC(=O)N1CCN(C(=O)CSc2nnc(Cc3cccn3C)n2CCc2ccccc2)CC1,-10.2%
19,COc1ccc(NC(=O)C2CCCN(c3c4c(nc5ncnn35)CCC4)C2)cc1 (centres undefined),-37.1%
20,Cc1ccc2c(CC(=O)NCc3ccco3)coc2c1C,64.7% (active)
21,Cc1nn(C(C)(C)C)c(OC(=O)c2ccc3c(c2)OCO3)c1S(=O)(=O)c1ccccc1,60.9% (active)
22,Cc1ccc(S(=O)(=O)c2cc3c(=O)n4ccccc4nc3n(Cc3ccco3)c2=N)cc1,21.9%
23,O=C(Nc1ccc2oc(-c3ccccc3)nc2c1)c1ccc2c(c1)OCCO2,13.4%
24,O=C(CS(=O)(=O)c1ccccc1)N1CCCCCC1,-5.2%
25,CCN1CCN(c2ncc(C(=O)Nc3cc(Cl)c(OC)cc3OC)c3ccccc23)CC1,16%

row,Compound,cytotoxicity
1,CCN1CCN(c2ccc(NC(=O)COc3ccccc3Cl)cc2)CC1,-13.4%
2,COc1ccc(N2C(=O)CC(N3CCN(c4nc5ccccc5s4)CC3)C2=O)cc1 (centres undefined),7.5%
3,COCCNC(=O)C1CC(c2cccc(OC)c2)=NO1 (centres undefined),-6.9%
4,COc1cccc2c1C(=O)c1c(O)c3c(c(O)c1C2=O)C[C@@](O)(C(C)=O)C[C@@H]3O[C@H]1C[C@H](N)[C@H](O)[C@H](C)O1,108% (active)
5,Fc1ccc(-c2cc3nc(-c4ccccc4)cc(N4CCOCC4)n3n2)cc1,-7%
6,O=C(Nc1ccc(OC(=O)c2ccco2)cc1)c1ccco1,-10.9%
7,C=C(C)COc1ccc(-c2ncncc2Oc2ccc(OC)cc2)c(O)c1,1.9%
8,COC(=O)c1ccccc1Nc1ccccc1,-2.7%
9,CCC1CCCCN1c1nc(-c2cccc(OC)c2O)nc2ccccc12 (centres undefined),-2.8%
10,O=S(=O)(c1cc(C(F)(F)F)ccc1Cl)N1CCCCCC1,-4%
11,COc1cccc(-n2c(CNC(=O)OC(C)(C)C)n[nH]c2=S)c1,2.9%
12,C=CCn1c(-c2cc(OC)c(OC)c(OC)c2)n[nH]c1=S,-1.6%
13,c1ccc2c(c1)[nH]c1c(N3CCSCC3)ncnc12,44%
14,Cc1[nH]nc2c1C1(CCN(C(=O)c3ccccc3)CC1)C(C#N)=C(N)O2,-19.1%
15,CCn1c(-c2ccco2)nc2ccccc21,6.2%
16,Cn1c(CNc2ccccc2)nc2ccccc21,-11.4%
17,Nc1ccc(-c2cc(N)n(-c3ccccc3)n2)cc1,14.8%
18,Cc1nnc(SCc2cc(=O)[nH]c(Nc3nc(C)c4ccccc4n3)n2)s1,-0.8%
19,O=C1C(c2ccncc2)=C(O)c2ccccc21,-1.4%
20,O=C1C2C3C=CC(C3)C2C(=O)N1c1n[nH]c(CCc2ccccc2)n1 (centres undefined),0.1%
21,COCCOC(=O)c1[nH]c2c(c1C)C(=O)CC(c1ccc(F)cc1)C2 (centres undefined),4.9%
22,COc1ccc(CCN2C(=NC(=O)CCC(=O)O)SC3CS(=O)(=O)CC32)cc1OC (centres undefined),-11%
23,CC(C)NC(=O)c1ccccc1NC(=O)CCS(=O)(=O)Cc1ccccc1,-16.4%
24,Cc1ccc(C(CC(=O)c2ccco2)SCCO)cc1 (centres undefined),99.5% (active)
